Measurements: PubChem BioAssay AID1159580 (chemical genetic matrix, 2015)
Hit rate of the full screen: of about 5,500 compounds, about 2,000 (36%) were called active. Not shown: some 18% with an inconclusive outcome. Cut-off read from the data, not from the text of the source: active = normalized growth mostly below about 0.91 (no sharp cut-off); inconclusive = no clear call, values can overlap the other calls; inactive = mostly above about 0.92. The list shows a part of the results.

Test: chemical genetic growth profiling, strain panel (AID 1159580);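 note: tested at 20 µM; growth read once vehicle control cultures reached saturation at 30 °C; 1 = growth at the plate median or of vehicle wells; lower values mean less growth of the strain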
Conditions: S. cerevisiae deletion strains, growth OD

Measured: normalized growth

CC[C@]12C=CCN3CC[C@@]4(c5ccc(OC)cc5N(C)C4[C@@](O)(C(=O)OC)[C@@H]1OC(C)=O)[C@@H]32 (stereo not given in full)
inactive: locus YAL021C, strain ccr4, active compounds read low 1.01 | locus YAL026C, strain drs2, active compounds read low 0.993 | locus YAL030W, strain snc1, active compounds read low 1.02 | locus YBL061C, strain skt5, active compounds read low 1.01 | locus YBR009C, strain hhf1, active compounds read low 1.01 | locus YBR023C, strain chs3, active compounds read low 1.01 | locus YBR171W, strain sec66, active compounds read low 0.995 | locus YBR231C, strain swc5, active compounds read low 0.996 | locus YBR279W, strain paf1, active compounds read low 1 | locus YCL011C, strain gbp2, active compounds read low 1.02 | locus YCL016C, strain dcc1, active compounds read low 0.988 | locus YCL061C, strain MRC1, active compounds read low 1.01 | locus YCL069W, strain vba3, active compounds read low 1 | locus YCR088W, strain abp1, active compounds read low 1 | locus YDL005C, strain med2, active compounds read low 0.992 | locus YDL040C, strain nat1, active compounds read low 1.02 | locus YDR001C, strain nth1, active compounds read low 1.02 | locus YDR069C, strain doa4, active compounds read low 0.989 | locus YDR137W, strain rgp1, active compounds read low 0.949 | locus YDR159W, strain sac3, active compounds read low 1 | locus YDR195W, strain ref2 1.01 | locus YDR297W, strain sur2, active compounds read low 0.996 | locus YDR334W, strain swr1, active compounds read low 1.04 | locus YDR335W, strain msn5, active compounds read low 1.01 | locus YDR392W, strain spt3, active compounds read low 0.943 | locus YEL003W, strain gim4, active compounds read low 1 | locus YEL037C, strain rad23, active compounds read low 1 | locus YEL061C, strain CIN8 (second series), active compounds read low 1.02 | locus YER015W, strain faa2, active compounds read low 1.01 | locus YER016W, strain bim1, active compounds read low 0.993 | locus YER111C, strain swi4, active compounds read low 0.981 | locus YER155C, strain BEM2 (second series), active compounds read low 0.973 | locus YFR010W, strain ubp6, active compounds read low 1 | locus YGL167C, strain pmr1, active compounds read low 0.992 | locus YGL173C, strain kem1, active compounds read low 0.998 | locus YGL227W, strain vid30, active compounds read low 0.989 | locus YGL240W, strain doc1, active compounds read low 1 | locus YGL253W, strain hxk2, active compounds read low 1.03 | locus YHR013C, strain ard1, active compounds read low 0.966 | locus YHR027C, strain rpn1, active compounds read low 1.01 | locus YHR030C, strain SLT2, active compounds read low 0.912 | locus YHR079C, strain IRE1, active compounds read low 0.924 | locus YHR142W, strain chs7, active compounds read low 1.04 | locus YJL092W, strain hpr5, active compounds read low 1.01 | locus YJL095W, strain BCK1 (second series), active compounds read low 1 | locus YJL095W, strain BCK1, active compounds read low 0.983 | locus YJL115W, strain asf1, active compounds read low 0.999 | locus YJL129C, strain trk1, active compounds read low 1.02 | locus YJL154C, strain vps35, active compounds read low 0.992 | locus YJL164C, strain tpk1, active compounds read low 1.01 | locus YJL166W, strain qcr8, active compounds read low 1.01 | locus YJL187C, strain SWE1, active compounds read low 1 | locus YJR066W, strain TOR1, active compounds read low 0.909 | locus YKL160W, strain elf1, active compounds read low 0.995 | locus YKR026C, strain gcn3, active compounds read low 1.01 | locus YKR091W, strain srl3, active compounds read low 0.992 | locus YLL001W, strain dnm1, active compounds read low 0.997 | locus YLL026W, active compounds read low 0.992 | locus YLL041C, strain sdh2, active compounds read low 1.01 | locus YLR027C, strain aat2, active compounds read low 1.01 | locus YLR113W, strain HOG1, active compounds read low 0.942 | locus YLR221C, strain rsa3, active compounds read low 0.999 | locus YLR258W, strain gsy2, active compounds read low 1.01 | locus YLR262C, strain YPT6 (second series), active compounds read low 0.927 | locus YLR320W, strain mms22, active compounds read low 0.97 | locus YLR342W, strain FKS1, active compounds read low 0.965 | locus YLR357W, strain rsc2, active compounds read low 1.02 | locus YLR370C, strain arc18, active compounds read low 1.01 | locus YLR384C, strain iki3, active compounds read low 1.01 | locus YML120C, strain ndi1, active compounds read low 0.994 | locus YMR058W, strain fet3, active compounds read low 1.04 | locus YMR125W, strain sto1, active compounds read low 1.03 | locus YMR129W, active compounds read low 1 | locus YMR205C, strain PFK2, active compounds read low 1.01 | locus YMR231W, strain pep5, active compounds read low 0.993 | locus YNL071W, strain lat1, active compounds read low 0.985 | locus YNL183C, strain NPR1, active compounds read low 0.961 | locus YNL209W, strain ssb2, active compounds read low 1.01 | locus YNL248C, strain rpa49, active compounds read low 0.982 | locus YNL322C, strain KRE1 (second series), active compounds read low 0.987 | locus YNR049C, strain mso1, active compounds read low 1.01 | locus YOR001W, strain rrp6, active compounds read low 1.01 | locus YOR070C, strain gyp1, active compounds read low 1 | locus YOR080W, strain dia2, active compounds read low 1 | locus YOR083W, strain WHI5, active compounds read low 0.934 | locus YOR106W, strain vam3, active compounds read low 0.994 | locus YOR231W, strain MKK1, active compounds read low 0.928 | locus YOR265W, strain rbl2, active compounds read low 1.01 | locus YOR270C, strain vph1, active compounds read low 0.934 | locus YOR290C, strain snf2, active compounds read low 0.999 | locus YPL051W, strain arl3, active compounds read low 0.984 | locus YPL078C, strain atp4, active compounds read low 0.989 | locus YPL106C, strain sse1, active compounds read low 0.988 | locus YPL240C, strain hsp82, active compounds read low 1 | locus YPL256C, strain CLN2, active compounds read low 0.923
